LYPLA2 counter: blocks human lysophospholipase 2, a PME1 counter-screen; O95372; recombinant LYPLA2, FP-Rh probe fluorescence polarization; inhibition, % at 5.9 µM; 0.38% of 320,000 active;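 active means inhibition above the screen-wide mean plus 3 SD, limit set per campaign, cut at about 26% in these data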
Target sequence (O95372 whole entry, looked up): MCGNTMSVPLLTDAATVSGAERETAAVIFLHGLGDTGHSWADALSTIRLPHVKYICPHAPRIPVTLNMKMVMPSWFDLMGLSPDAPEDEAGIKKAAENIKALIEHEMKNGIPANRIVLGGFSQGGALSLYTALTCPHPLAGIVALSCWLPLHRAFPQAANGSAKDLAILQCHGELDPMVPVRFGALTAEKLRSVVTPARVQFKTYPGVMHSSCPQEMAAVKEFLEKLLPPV
pPAFAH inh: inhibitors of human plasma PAF acetylhydrolase (pPAFAH) | Q13093 | recombinant pPAFAH, FP-rhodamine probe fluorescence polarization | inhibition, % at 3.39 µM | 1.5% of 330,000 active;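 active means inhibition above the mean inhibition across the screen plus 3 SD, cut at about 25% in these data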;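 further: inhibitors block binding of the rhodamine activity-based probe so polarization drops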
PAFAH2 inh: inhibitors of human PAFAH2; 0.99% of 340,000 active; recombinant PAFAH2, FP-rhodamine activity probe, fluorescence polarization; inhibition, % at 3.39 µM; Q99487;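 active means inhibition above the mean over all tested compounds plus 3 SD, cut at about 30% in these data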;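 further: inhibitors block probe labeling of enzyme so polarization drops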
PAFAH1B3 inh: PAFAH1B3 (human) inhibition. Q15102. recombinant PAFAH1B3, FP-rhodamine probe, fluorescence polarization. inhibition, % at 3.39 µM. 0.28% of 340,000 active. AID 492972;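 active means inhibition above the screen-wide average of all tested compounds plus 3 SD, cut at about 25% in these data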
Target sequence (Q15102 whole entry, looked up): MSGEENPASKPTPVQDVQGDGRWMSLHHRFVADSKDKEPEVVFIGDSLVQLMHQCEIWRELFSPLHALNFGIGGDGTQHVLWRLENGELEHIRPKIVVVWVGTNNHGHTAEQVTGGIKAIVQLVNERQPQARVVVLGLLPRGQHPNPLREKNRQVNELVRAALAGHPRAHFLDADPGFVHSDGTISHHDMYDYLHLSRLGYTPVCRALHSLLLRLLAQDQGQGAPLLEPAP
PAFAH1B2 FP inh: PAFAH1B2 (human) inhibition. P68402. recombinant PAFAH1B2, FP-rhodamine activity probe, fluorescence polarization. inhibition, % at 3.39 µM. 1.2% of 340,000 active;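 active means inhibition above the mean of all tested compounds plus 3 SD, cut at about 24% in these data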
LYPLA1 counter: counter-screen for PME1 inhibitors: inhibitors of human LYPLA1. 0.16% of 320,000 active. recombinant LYPLA1, FP-Rh probe fluorescence polarization. inhibition, % at 5.9 µM. AID 2174;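 active means inhibition above the mean of all tested compounds plus 3 SD, set per campaign, cut at about 14% in these data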;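 further: inhibitors block serine hydrolase probe labeling of LYPLA1 so polarization falls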
A number is an active result; - = inactive; . = no result shown. In the library only some 2.9% were active in any assay of this set; here they are far more common.

SMILES | LYPLA2 counter | pPAFAH inh | PAFAH2 inh | PAFAH1B3 inh | PAFAH1B2 FP inh | LYPLA1 counter
CCCc1nnc(NC(=O)C23CC4CC(CC(C4)C2)C3)s1 | . | . | - | - | 24.6 | .
Nc1ccc2c(S(=O)(=O)O)cccc2c1S(=O)(=O)O | . | . | - | - | - | .
O=C1OC[C@H]2CCCN2C(=O)[C@@H](CC(=O)N(CCO)Cc2ccccc2)C/C=C\C[C@H]1Cc1ccc(F)cc1 | . | - | - | - | - | .
Nc1nnc(-c2cccc(F)c2)s1 | - | - | - | - | - | -
O=C(NC(=S)Nc1cnc2ccccc2c1)c1ccccc1 | - | - | - | - | - | -
O=C(Nc1sc(-c2ccccc2)cc1C(=O)O)c1ccccc1 | - | - | - | - | 32.1 | -
Cc1ccc(C)c(N=Nc2ccc(O)c3ncccc23)c1 | - | 26.6 | - | - | - | -
COc1ccc(NC(=O)CSc2nncc3ccccc23)cc1 | - | - | - | - | - | -
COC(=O)C1=C(C)N(C)C(=O)NC1c1cc2c(cc1[N+](=O)[O-])OCO2 (stereo unspecified) | - | - | - | - | - | -
CCOC(=O)C1CCN(C(=O)COC(=O)c2c(C)c(CC)nc3ccccc23)CC1 | . | - | - | - | - | .
COc1cc(S(=O)(=O)N2CCN(c3ccccc3F)CC2)ccc1Cl | - | - | - | - | - | -
CC(NC(=O)c1ccccc1)C(=O)N/N=C/c1ccc(O)cc1 (stereo unspecified) | - | - | - | - | - | -
NS(=O)(=O)c1ccc(N=Nc2ccc(O)c3ncccc23)cc1 | - | 26.8 | - | - | - | -
O=C1NC(c2cccc3ccccc23)Nc2ccccc21 (stereo unspecified) | . | . | - | - | - | .
CN(C)c1ccc(C(=O)N2CCCC(CCC(=O)N3CCN(c4ccccn4)CC3)C2)cc1 (stereo unspecified) | - | 26.3 | - | - | - | -
Clc1cc(Cl)c2nc(N3CCCC3)sc2c1 | - | - | - | - | - | -
Cc1noc(C)c1S(=O)(=O)N1CCC(C(=O)NC2CCN(Cc3ccccc3)CC2)CC1 | - | - | - | - | - | -
COCC(C)NC(=O)NC1(C(F)(F)F)Oc2ccc(Cl)cc2O1 (stereo unspecified) | - | - | - | - | 25 | -
O=c1c2cnn(-c3ccccc3)c2nc(-c2ccco2)n1-c1ccccc1 | - | - | - | - | - | -
CCOC(=O)/C=C/C(=O)OCC(=O)Nc1ccc(Cl)cn1 | - | - | - | - | - | -
Cc1ccc(-n2c(SCC(=O)NCCN3C(=O)CSC3=O)nnc2-c2ccccc2)cc1C | - | - | - | - | - | -
C=CCC1c2cccc(C(=O)O)c2C(=O)N1c1ccc(Cl)cc1 (stereo unspecified) | - | - | - | - | - | -
CC(C)(C)NC(=O)NC(=O)COC(=O)CCC1CCCC1 | - | 30.9 | - | - | - | -
COc1ccc(OCc2cccc(C(=O)Nn3cc([N+](=O)[O-])cn3)c2)cc1 | - | - | - | - | 29 | -
Cc1cccc(NC(=S)NNC(=O)c2csc3c2CCC(C)C3)c1 (stereo unspecified) | - | 27.2 | - | - | - | -
SMILES | LYPLA2 counter | pPAFAH inh | PAFAH2 inh | PAFAH1B3 inh | PAFAH1B2 FP inh | LYPLA1 counter
CCCN(C(=O)CSc1cc(-c2ccccc2)c2ccc(OC)cc2n1)C1CCS(=O)(=O)C1 (stereo unspecified) | - | 25.2 | - | - | - | -
NC(=O)c1c(NC(=O)CN2CCN(S(=O)(=O)c3ccccc3)CC2)sc2c1CCC2 | - | - | - | - | 35.0 | -
COc1ccc(CNC(=O)COc2ccc(S(=O)(=O)N3CCCCC3)cc2)cc1 | - | 27.5 | - | - | - | -
O=C(Nc1ccccc1Oc1ccccc1)c1ccccc1F | - | 28.3 | - | - | - | -
CC1CCN(S(=O)(=O)c2ccc(NC(=O)CSc3nnnn3C)cc2)CC1 | - | - | - | - | 42.5 | -
O=C(C[C@H]1C/C=C\CC[C@H](Cc2ccc(F)cc2)C(=O)OC[C@H]2CCCN2C1=O)N[C@H](CO)Cc1ccccc1 | . | - | - | - | - | .
CC(C)(C)c1cc(=O)[nH]c(SCc2ccccc2Cl)n1 | - | 26.9 | - | - | - | -
COc1cc(OC)c(C(=O)NC23CC4CC(CC(C4)C2)C3)cc1OC | - | - | - | - | - | -
CC(C)(C)c1nc(SCC(=O)N2CCCC2)c2ccccc2n1 | - | - | - | - | - | -
O=C(O)c1ccc(-n2cccc2/C=C2/NC(=O)N(c3ccccc3)C2=O)cc1 | - | 29 | - | - | - | -
CCNC(=S)NNC(=O)c1cc(-c2ccc(OC)cc2)nc2ccccc12 | - | - | - | - | 28 | -
O=C(O)c1ccc2oc(=O)c(S(=O)(=O)c3ccccc3)cc2c1 | - | - | - | - | 27 | -
[N-]=[N+]=CC(=O)C(Cc1ccccc1)N1C(=O)c2ccccc2C1=O (stereo unspecified) | - | - | - | - | - | -
CC1CCCN(S(=O)(=O)c2ccc(NC(=O)[C@@H]3CCCN3C(=O)c3cccs3)cc2)C1 (stereo partly specified) | - | 30.4 | - | - | - | -
O=c1[nH]c2c(s1)C(c1ccc(O)cc1)C1C3CCC(C3)C1S2 (stereo unspecified) | - | - | - | - | 27.4 | -
O=C(O)C(c1ccccc1)N1C(=O)/C(=C\c2ccc(-c3ccccc3Cl)o2)SC1=S (stereo unspecified) | - | 63 | 45 | - | - | -
Cc1cc(C)c(OCC(=O)OCC(=O)NCC2CCCCC2)c(C)c1 | - | 30.8 | - | - | - | -
Cc1ccc(CNC(=O)N2CCN(c3ccc(C)cc3)CC2)cc1 | - | - | - | - | - | -
O=C(NC(=S)Nc1ccc(N2CCOCC2)cc1)c1ccc(Cl)cc1 | - | - | - | - | - | -
CCC(=O)N1CCc2cc(S(=O)(=O)NC(Cc3ccccc3)C(=O)O)ccc21 (stereo unspecified) | - | 28.4 | - | - | - | -
CCC1(C)CC(CCNS(=O)(=O)c2ccc(C)cc2)(c2ccc(C)cc2)CCO1 (stereo unspecified) | - | - | - | - | - | -
COc1cc(C(Nc2ccc(S(=O)(=O)N3CCC(C)CC3)cc2)C(=O)NCC2CCCO2)cc(OC)c1OC (stereo unspecified) | - | - | - | - | 25.3 | -
COCCNC(=O)CN1C(=O)NC2(CCOc3ccccc32)C1=O (stereo unspecified) | - | - | - | - | - | -
COC(=O)c1ccc(CNC(=O)COC(=O)CCC2CCCC2)cc1 | - | 24.6 | - | - | - | -
COc1cc(/C=C(\C#N)c2nc3c(s2)CCCC3)ccc1O | - | 35 | . | . | . | -
Nc1cccc2cc(S(=O)(=O)O)ccc12 | . | . | 30 | 49 | 31 | .
